In all, about 330,000 compounds went through this assay and about 4,600 (1.4%) were called active. Shown is part of a subset that was picked to be rich in actives. A number with no mark means an inactive call.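 The calls were made as follows: active = inhibition of 40% or more at the single tested concentration; inactive = the rest.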
assay: growth inhibitors of isogenic TIM10 control yeast, primary screen, counter-screen for tim10-1 yeast inhibitor project, luminescence, uHTS (AID 463195);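 also: wild-type TIM10 isogenic control strain grown at permissive 25 °C; 0% = DMSO yeast wells and 100% = minimal medium wells without yeast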; settings: S. cerevisiae TIM10 strain growth, BacTiter-Glo luminescence, 24 h; at 10 µM; stronger effect = higher value

| SMILES | inhibition |
| --- | --- |
| Cn1c(C(=O)N2CCC(C(=O)N3CCC4(CC3)OCCO4)CC2)cc2sccc21 | 1.3% |
| O=C1NC(=O)N(c2ccccc2)C(=O)/C1=C/c1ccc([N+](=O)[O-])s1 | 85.5% (active) |
| O=[N+]([O-])c1cnc2ccc3ccccc3c2c1 | -22.9% |
| CCN1c2nc3c(C)cccn3c(=O)c2CC2(C(=O)N(C)C(=O)N(C)C2=O)C1C (stereo not given) | 5.19% |
| COc1ccc(N2C(=O)/C(=C/c3ccco3)C(=O)NC2=S)cc1 | -0.32% |
| Cc1ccc(-c2nc3ccccc3c(=O)n2-c2ccc(Br)cn2)cc1 | 43.5% (active) |
| O=c1c2ccccc2nc(-c2ccccc2)n1-c1ccccn1 | 9.32% |
| C/C(CCc1c[nH]c2ccccc12)=N\O | 6.37% |
| CCc1cccc2c(C#N)cn(CC(=O)N3CCOCC3)c12 | 9.92% |
| CCCCCn1c(=O)c(C(=O)Nc2c(C)n(C)n(-c3ccccc3)c2=O)c(O)c2ccccc21 | 24.7% |
| Cc1c(C(=O)O)cccc1-n1c(C)cc(/C=C2\C(=O)NC(=O)N(c3ccc4c(c3)OCO4)C2=O)c1C | -7.16% |
| CCN(CC)CCOC(=O)c1cc2cc(COC)ccc2o1 | -10.2% |
| COc1cccc(N2C(=O)NC(=O)/C(=C\c3ccc([N+](=O)[O-])s3)C2=O)c1 | 78.4% (active) |
| C/C(=N/O)c1ccc2ccc3ccccc3c2c1 | 40.7% (active) |
| CC(=O)Cc1ccc(OC(C)C)cc1 | -13.5% |
| Cc1cccc(NC(=O)N2CC3CC(C2)c2cccc(=O)n2C3)c1 (stereo not given) | -9.99% |
| CC(C(=O)Nc1ccc(Cl)cc1Cl)N1CC=C(c2ccccc2)CC1 (stereo not given) | 15.3% |
| CC[C@H]1CC2CN3CCc4c([nH]c5ccccc45)C(C(=O)OC)(C2)C13 (stereo not given in full) | -1.49% |
| Cc1cc2ccccn2c1C(C[N+](=O)[O-])c1c(F)cccc1Cl (stereo not given) | 52.7% (active) |
| CC(C)CN1CCN(Cc2ccccc2C(F)(F)F)CC1CCO (stereo not given) | -6.36% |
| C=CC12CN(C)[C@@H]3C4CO[C@H](C[C@H]41)[C@]1(C(=O)Nc4ccccc41)[C@@H]32 (stereo not given in full) | -2.08% |
| COc1ccc(CCn2c(O)c(C=NC3CC3)c(=O)[nH]c2=O)cc1OC | 0.042% |
| O=c1c2ccccc2nc(-c2ccco2)n1-c1ccc(Br)cn1 | 5.95% |
| O=c1c2ccccc2nc(-c2ccc(Cl)cc2Cl)n1-c1ccncc1 | 18.8% |
| COC(=O)C1=C(c2ccccc2)C[C@@H]2CC[C@H]1N2C(=O)N1CCCCC1 | 28.7% |
